Compounds without any hit were thinned out: in the full panel of roughly 83,000, 20% have a hit.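 48-hour exposure, single concentration, 96-well plates; percent growth endpoint where 0 means no net growth. Active: below 10.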 Values without a mark were called inactive. Calls of active or inactive are those of the source.
These molecules were tested on HL-60(TB) leukemia (assay: NCI-60 one-dose screen, 48 h (100 = growth as untreated, 0 = no growth, -100 = all killed)). Details: 10 µM unless noted.

Row | Structure (SMILES) | growth
1 | S=c1nc2[nH]c3ccccc3c2n[nH]1 | 148%
2 | O=C1c2ccccc2C(=O)c2c1ccc1c(=O)n(-c3ccccc3C(F)(F)F)nnc21 | -42% (active)
3 | CC(CNC(Cc1ccccc1)c1ccccc1)NC(Cc1ccccc1)c1ccccc1 (stereo not given) | 26.2%
4 | Cc1c2ccncc2c(C)c2c1c1cc(CO)ccc1n2C | 19.2%
5 | COc1cc(NC(=O)COc2cc(C)nc3ccc(OC)cc23)cc(OC)c1 | 80.3%
6 | C=CCn1cc(-c2nc3ccccc3s2)c2cc(-c3ccc4c5c(cccc35)C(=O)N(CCN3CCNCC3)C4=O)ccc21 | 103%
7 | CC(=O)OC(C)COc1ccc(-c2ccccc2)cc1 (stereo not given) | 104%
8 | COc1ccc(C(=O)C(C)Br)cc1OC (stereo not given) | 96.7%
9 | CCCCc1nc(Cl)c(C2CC(c3ccc(Cl)cc3)=NN2c2cc(Cl)cc(Cl)c2)[nH]1 (stereo not given) | 35.4%
10 | COc1cc(C2=NOC(c3cc(OC)c(OC)c(OC)c3)C2)ccc1OCCCCOc1cc2c(cc1OC)C(=O)N1CCC[C@H]1C=N2 (stereo not given in full) | -22.7% (active)
11 | COc1ccc(Cc2cnc(NC(=O)c3cc(C)oc3C)s2)cc1 | -9.34% (active)
12 | COc1ccc(/C(=C\c2ccc3c(c2)OCO3)C(=O)Nc2nc3ccccc3s2)cc1 | 101%
13 | O=[N+]([O-])c1cc[n+]([O-])cc1 | 36.1%
14 | CC1=CC=C(NC(=O)/C=C/c2ccccc2)CC1Nc1nccc(-c2cccnc2)n1 (stereo not given) | -0.0857% (active)
15 | Cc1c(-c2ccc(-c3ccccc3F)cc2)nc2ccc(F)cc2c1C(=O)O | 5.22% (active)
